Shown are actives, neighbours in structure and some others; about 2% of the full set was active somewhere.
CHO-K1 Ca antag = M1 antagonist counterscreen hit in parental CHO-K1 cells | ATP-induced calcium, Fluo-8 fluorescence | inhibition, % at 3 µM | 0.6% of 360,000 active | AID 602250;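 active = inhibition above a per-plate cutoff, the plate's mean sample inhibition plus 3 SD, cut at about 24% in these data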;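 also: 0% = DMSO plus EC80 ATP and 100% = DMSO alone without ATP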
M1 ag parental = counter-screen for M1 agonists: effect in parental CHO-K1 cells. 0.48% of 360,000 active. Fluo-8 calcium fluorescence; scaled to maximal ATP response, vehicle zero. activation, % at 3 µM; in the data active = activation above about 15%;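 also: untransfected CHO-K1 host cells lacking M1 receptor as counterscreen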
CHRM4 agonist = agonists of human muscarinic M4 receptor (CHRM4). activation, % at 3 µM. AID 624127. CHO-K1 hM4/Gqi5, Fluo-8 calcium fluorescence; vehicle 0%, full acetylcholine response 100%. 0.14% of 360,000 active;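 active = activation above the run mean over all test wells plus 3 SD, cut at about 32% in these data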;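 also: peak over basal fluorescence ratio per well then scaled between controls; 0% = DMSO wells and 100% = acetylcholine at EC100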
Target sequence (P08173 whole entry, looked up): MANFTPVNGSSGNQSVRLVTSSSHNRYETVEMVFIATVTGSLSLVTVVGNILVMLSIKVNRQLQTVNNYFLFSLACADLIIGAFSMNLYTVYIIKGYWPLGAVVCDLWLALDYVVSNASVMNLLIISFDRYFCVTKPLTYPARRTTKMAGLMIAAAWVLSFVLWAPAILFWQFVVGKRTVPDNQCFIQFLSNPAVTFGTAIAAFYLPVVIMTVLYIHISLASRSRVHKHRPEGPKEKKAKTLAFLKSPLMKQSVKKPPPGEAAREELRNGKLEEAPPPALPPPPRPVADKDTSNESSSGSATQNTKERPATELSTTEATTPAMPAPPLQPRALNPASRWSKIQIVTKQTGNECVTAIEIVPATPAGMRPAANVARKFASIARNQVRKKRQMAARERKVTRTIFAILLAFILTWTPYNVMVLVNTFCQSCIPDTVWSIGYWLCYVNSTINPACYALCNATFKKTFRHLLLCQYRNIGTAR
M4 PAM = CHRM4 positive allosteric modulation; activation, % at 3 µM; AID 624126; 0.4% of 360,000 active; CHO-K1 hM4/Gqi5, Fluo-8 calcium fluorescence, ACh EC20; 0% = ACh EC20, 100% = maximal ACh;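 active = activation above its plate's cutoff, the mean activation of sample wells plus 3 SD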
CHO-K1 Ca PAM = nonselective activator or artifact in parental CHO-K1 calcium assay. activation, % at 3 µM. AID 602247. ATP EC20, Fluo-8 calcium fluorescence; 0% at ATP EC20, 100% at ATP max. 0.02% of 360,000 active;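 active = activation above the run cutoff, the mean activation of all test compounds plus 3 SD, cut at about 40% in these data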;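 also: peak over basal fluorescence ratio in a 140 s read after ATP addition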
M4 antag = blocks acetylcholine activation of human M4 receptor. P08173. CHO-hM4 cells, ACh EC80, Fluo-8 calcium fluorescence. inhibition, % at 3 µM. 0.73% of 360,000 active;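 active = inhibition above its plate's cutoff, the mean inhibition of sample wells plus 3 SD, cut at about 27% in these data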;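 also: 0% = acetylcholine EC80 with DMSO and 100% = DMSO without agonist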
An asterisk follows results filed as active; . = not tested or not shown; ! = not active in a repeat.

SMILES	CHO-K1 Ca antag	M1 ag parental	CHRM4 agonist	M4 PAM	CHO-K1 Ca PAM	M4 antag
O=c1[nH]ncc(N2CCN(Cc3ccccc3)CC2)c1Cl	26*	0	1	-8	-18	13
O=C(Nc1cccc(F)c1)C1CCN(S(=O)(=O)c2cccc3nonc23)CC1	-16	20*	17	-13	2	-5
CCN1/C(=C/C(=O)c2ccco2)Sc2ccccc21	1	0	1	-1	10	1
COc1cc(/C=C2\S/C(=N/S(=O)(=O)c3ccccc3)NC2=O)c([N+](=O)[O-])cc1OC	27*	2	0	-5	-7	16
COc1ccc(C(=O)N/C(=C\c2ccccc2)C(=O)N2CCOCC2)cc1	-17	1	2	19*	5	-10
O=C(Nc1ccc2c(c1)OCO2)c1ccccc1	-14	0	1	-1	6	-2
CC12CCC(C(=O)N(Cc3ccccc3)Cc3ccccc3)(OC1=O)C2(C)C (stereo not drawn)	25*	0	-1	-5	-8	1
NC1CCN(c2c(F)cc3c(=O)c(C(=O)O)cn(C4CC4)c3c2Cl)C1 (stereo not drawn)	-16	0	-1	0	11	-6
CC(C)CC(=O)NC(=S)Nc1sc2c(c1C(N)=O)CCC2	38*	-1	2	11	-16	-22
Fc1ccc2[nH]c3c(NCc4ccccc4)ncnc3c2c1	34*	19*	23	-10	-23	9
c1ccc(-n2cc(CN3CCCC3)c(-c3ccc4c(c3)OCO4)n2)cc1	-4	20*	2	4	13	-4
Cc1ccc(C2(c3noc(CN(C)CC4COCCO4)n3)CCCC2)cc1 (stereo not drawn)	-8	0	2	1	-2	-7
CCCCN1CCCCC1C(=O)Nc1c(C)cc(C)cc1C (stereo not drawn)	30*	0	1	-4	0	20
CC(O)(C#CCN1CCCCC1)c1ccccc1 (stereo not drawn)	-2	0	1	-11	-1	10
COC(=O)c1ccc(CSc2ncnc3c2oc2ccccc23)o1	-9	1	1	14	15	-9
CN(c1ccccc1C(=O)Nc1ccccc1C(=O)NCc1ccco1)S(C)(=O)=O	35*	0	1	4	-8	9
O=C(CN1CCCc2ccccc21)NCc1ccc2c(c1)OCO2	-3	1	1	-10	15	9
O=C(NC(=S)Nc1cccc(Cl)c1)c1cncc(Br)c1	-10	1	1	1	13	0
O=C(Nc1ccc(Cl)c(Cl)c1)c1cccc(S(=O)(=O)NCc2cccnc2)c1	28*	20*	23	-11	3	22
CCOC(=O)c1cc(=O)c2ccc(OCC(=O)Nc3ccc(F)cc3)cc2o1	-1	25*	4	13	10	-8
CCOc1cccc(-c2c(C(=O)N/N=C/c3ccncc3)nnn2-c2nonc2N)c1	3	1	3	2	4	6
O=C(CCn1ccc([N+](=O)[O-])n1)NC1CCCCCC1	-1	0	0	7	-1	5
O=C1C=C(Nc2ccc(Cl)cc2)CC(c2ccco2)C1 (stereo not drawn)	8	0	0	1	-2	9
O=S(=O)(c1ccccc1F)N1CCC(Oc2ccc(-n3cnnn3)cc2)CC1	-1	22*	13	-9	-3	8
Cc1ccc(NC(=O)CN(C)CC(=O)Nc2ccc(N3CCOCC3)cc2)c(C)c1	-15	2	1	4	28	-4
COc1ccc(C2/C=C\CN(C(=O)CC(C)(C)C)CC(=O)N2Cc2ccc(F)cc2)cc1 (stereo not drawn)	-12	0	5	-1	17	0
COC(=O)[C@@]12C[C@@H](CC(=O)NCc3cccs3)C(=O)N(Cc3ccccc3)C1=CCC(C)(C)C2	.	.	10	2	.	-7
O=S(=O)(c1ccc(Cl)nc1)N(Cc1ccccc1)Cc1ccccc1	-14	0	-2	-30	12	33*
